Bioassay records from PubChem BioAssay.
In the library only some 8% were active in any assay of this set; here they are far more common.
KB-3-1 cytotox: kills parental KB-3-1 adenocarcinoma cells. KB-3-1 viability, CellTiter-Glo ATP luminescence, 72 h. Potency, µM (doses to about 46.1 µM), most hits filed as cytotoxic. actives 1.4% (n = 400,000). AID 1347075; also: % is scaled to controls: 0 for no effect and ±100 for the full control effect; nearly all actives have a fitted effect of over 60% in size
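KB-3-1 parental drug-naive adenocarcinoma cells in DMEM/10% FBS, incubated 72 h at 37 C with pin-transferred compounds across a concentration series. Viability by CellTiter-Glo luminescence; concentration-response curves fitted after normalization.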
HT1080-NT tox: kills 2HG-producing HT-1080-NT fibrosarcoma cells; Potency, µM (top dose mostly 46.1 µM), for the others: at the highest dose activity, negative = less viability, actives largely listed as cytotoxic; actives 1.6% (n = 360,000); HT-1080-NT fibrosarcoma viability, CellTiter-Glo ATP luminescence, 48 h;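 also: NT is the 2HG producing partner of a matched IDH1 knockdown line; 0% = DMSO-treated cells and -100% = media-only wells without cells; nearly all actives have a fitted effect of over 55% in size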
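A 48-hour cytotoxicity screen used HT-1080-NT cells plated 2 hours before compound delivery. ATP-based CellTiter-Glo luminescence measured viability, normalized to DMSO and no-cell controls.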
HT1080 IDH1KD tx: kills HT-1080 cells with IDH1 knockdown; HT-1080 IDH1 knockdown viability, ATP luminescence, 48 h; Potency, µM (top dose mostly 46.1 µM), without a hit: at the highest dose activity, negative = toxicity, hits mostly cytotoxic; actives 2% (n = 360,000); AID 686971;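 also: 0% = DMSO wells and -100% = cell-free medium wells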
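Assay cells: HT-1080 with IDH1 knockdown, 750 per well, RPMI/5% FBS. Exposure: 48 h at 37 °C following 2 h pre-incubation. Read: CellTiter-Glo luminescence; fitted concentration-response, curve class assigned.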
MCF10A rereplic: induces DNA re-replication in MCF 10a normal breast cells | MCF 10A DNA re-replication, Hoechst nuclear intensity, 48 h | Potency, µM (highest dose often 46.1 µM), for inactives: at the top dose activity, positive = re-replication, actives largely listed as activators | actives 2.9% (n = 350,000) | AID 624296; also: % of control where 0% means no effect; nearly all actives have a fitted effect of over 50% in size
SW480 rerep: induces DNA re-replication in SW480 colon adenocarcinoma cells; SW480 DNA re-replication, Hoechst DNA content imaging, 48 h; Potency, µM (titrated, usually from 46.1 µM), for inactives: top-dose re-replication activation, actives largely listed as activators; actives 1.8% (n = 340,000); also: % of control where 0% means no effect; nearly all actives have a fitted effect of over 55% in size
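DNA re-replication was detected as more nuclei of elevated Hoechst intensity after 48 hr exposure to compound (23 nL pinned per well of 250 cells).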
KB-V1 cytotox: KB-V1 MDR subline cytotoxicity; KB-V1 MDR cells viability, CellTiter-Glo, 72 h; Potency, µM (top dose mostly 46.1 µM), usual class: cytotoxic; actives 3.4% (n = 400,000); AID 1347076; also: % is scaled to controls: 0 for no effect and ±100 for the full control effect; nearly all actives have a fitted effect of over 60% in size
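KB-V1 cells (P-gp-expressing MDR subline of KB-3-1) in phenol-red-free DMEM with 10% FBS were exposed to library compounds over a concentration series for 72 h at 37 degrees C. Viability read by CellTiter-Glo luminescence; concentration-effect curves fitted after normalization.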
Numbers without * were called inactive; i = inactive; ? = inconclusive; . = no result given; [ ] = another dose, or the depositor's remark. Calls follow the shape of the dose curve; as a rule, active = well fitted curve in the direction sought with a large enough effect; inconclusive = small, poorly fitted or top-dose-only effect, or another doubt; inactive = no such curve, though single readings can be large; an effect the other way counts as inactive or inconclusive. Potency is read from the fitted curve at half-maximal effect.

SMILES | KB-3-1 cytotox | HT1080-NT tox | HT1080 IDH1KD tx | MCF10A rereplic | SW480 rerep | KB-V1 cytotox
CC(C)c1ccc(-n2c(O)c(/C=N/NC(=O)c3ccncc3)c(=O)[nH]c2=O)cc1 | i | 16% | 18% | -10% | -6% | ?
COC(=O)C1=C(C(=O)OC)C2OC1c1cc3ccccc3cc12 | i | ? | 3.3µM* | ? | 13µM* | i
COCCCn1c(N)c(C(=O)Nc2ccccc2)c2nc3ccccc3nc21 | ? | ? | ? | ? | 21µM* | i
Cc1ccc(Cn2cc(C=O)c(-c3ccc(C)cc3)n2)cc1 | i | 7% | 1% | ? | 10% | 16µM*
CC(C)N1C(=O)/C(=C/C=C/c2ccco2)C(=O)N(Cc2ccco2)C1=O | ? | ? | ? | 9.2µM* | ? | ?
CCN(CC)c1ccc2c(cc1=O)[C@@H](NC)CCc1cc(OC)c(OC)c(OC)c1-2 | 0.92µM* | 1.3µM* | ? | 1.3µM* | 1µM* | 6.5µM*
COc1ccc2[nH]c(C)c(CCNCc3cc(OC)c(OC)c(OC)c3)c2c1 | i | -6% | -17% | 12% | -11% | ?
COc1cc2c(c(OC)c1OC)-c1ccc(O)c(=O)cc1[C@@H](NC(C)=O)CC2 | ? | 6.5µM* | 5.2µM* | 16µM* | 18µM* | ?
COc1ccc(OCC(=O)N2CCN(C3CCC(c4ccccc4)CC3)CC2)cc1 (centres undefined) | i | -11% | -4% | ? | -13% | i
COCCCn1c(N)c(C(=O)NCc2ccco2)c2nc3ccccc3nc21 | i | -1% | -9% | 16µM* | 18µM* | i
CN(C)CCNC(=O)C(=O)NCC1OCCCN1S(=O)(=O)c1cccs1 (centres undefined) | ? | 4% | 5% | 1% | ? | i
CCn1c(O)c(/C=N/NC(=O)c2ccccc2)c(=O)n(CC)c1=S | ? | 0% | -8% | ? | 18µM* | i
Cc1cccc(NP(=O)(Oc2ccccc2F)Oc2ccccc2F)c1 | ? | -24% | ? | ? | ? | 18µM*
CCCOP(=O)(OCCC)c1nc(-c2ccccc2)oc1NCc1ccccc1 | i | -20% | ? | ? | 15µM* | ?
CCOc1ccc(-c2cc(C)[n+](CCO)c(-c3ccc(OCC)cc3)c2)cc1 | i | ? | ? | 10% | ? | i
O=C(c1cc2c(s1)-c1ccccc1OC2)N1CCC2(CC1)OCCO2 | i | ? | ? | ? | ? | 13µM*
O=C1CN=C(c2ccc(Br)cc2)c2c(sc3c2CCCC3)N1CCN1CCCCC1 | i | ? | -3% | 14% | 5% | i
O=C(c1ccco1)c1cn(Cc2ccccc2)c2ccccc12 | i | -12% | -22% | ? | -3% | ?
CCOP(=O)(Cc1ccc(C#N)o1)OCC | i | 16% | 19% | 3% | -61% | i
CN(C)C(=O)Oc1cccc(-c2cn3cc(Cl)ccc3n2)c1 | i | 8% | -1% | 25% | 11% | 13µM*
CC1=CC(=C2C(=O)NC(=O)NC2=O)C=C(C(F)(F)F)N1C(C)C | i | 14% | 5% | 11% | -5% | i
CN(C)C(=O)Oc1ccc(-c2cn3cc(Cl)ccc3n2)cc1 | i | -2% | -11% | 1% | 1% | 4.1µM*
N#CC1=C(N)Oc2c(c(=O)oc3ccccc23)C1c1ccc(OC(=O)N2CCOCC2)cc1 (centres undefined) | i | 15% | 18% | -4% | 2% | ?
COc1ccc(-[n+]2c(-c3ccccc3)cc(-c3ccccc3)cc2-c2ccccc2)cc1 | 7.3µM* | 8.2µM* | 7.3µM* | ? | ? | i
c1cc2c(cc1[C@H]1OCC3C1CO[C@@H]3c1ccc3c(c1)OCO3)OCO2 (some centres undefined) | i | 19% | -12% | -2% | -14% | i
SMILES | KB-3-1 cytotox | HT1080-NT tox | HT1080 IDH1KD tx | MCF10A rereplic | SW480 rerep | KB-V1 cytotox
Cc1ccc(C(=O)Nc2ccccc2)cc1S(=O)(=O)N1CCCC1 | ? | . | . | . | . | 15µM*
COc1cccc(NP(=O)(Oc2ccccc2Cl)Oc2ccccc2Cl)c1 | i | 21µM* | ? | ? | 4% | ?
O=c1[nH]c(=O)n(-c2ccccc2)c(O)c1/C=C1/C(c2ccccc2)=Nc2ccccc21 | 3.3µM* | 4.1µM* | 2.1µM* | 2.1µM* | ? | 2.9µM*
O=C1CN=C(c2cc([N+](=O)[O-])ccc2Cl)c2cc([N+](=O)[O-])ccc2N1 | i | 0% | -17% | ? | 1.6µM* | i
C[C@]12CC[C@@H](O)C[C@H]1CC[C@@H]1[C@@H]2CC[C@]2(C)C(=O)CC[C@@H]12 | i | 0% | 0% | -19% | ? | i
CC(C)(C)c1nc(N2CCN(C(=O)c3ccco3)CC2)c2nnn(Cc3ccccc3Cl)c2n1 | i | -1% | -2% | 18µM* | 10% | 12µM*
C[C@H]1CCCC(=O)CCCCCc2cc(O)cc(O)c2C(=O)O1 | i | ? | ? | ? | ? | ?
O=S(=O)(NC1CCCC1)OCC(Cl)(Cl)Cl | i | -3% | -3% | 6% | ? | i
CN1C(=O)C(=Cc2ccccc2OCc2ccc(C(=O)O)cc2)C(=O)N(C)C1=O | i | -11% | 2% | ? | 7% | i
Cc1oc(-c2cccs2)nc1CSCC(=O)N1CCC2(CC1)OCCO2 | i | 2% | -3% | -8% | -9% | 10µM*
COC(=O)C1=C(c2ccc(OCc3ccccc3)cc2)C[C@@H]2CC[C@H]1N2C(=O)NCc1ccc(OC)c(OC)c1 | ? | -29% | -9% | ? | 19% | i
O=c1c2ccccc2nc(CN2CCCCCC2)n1-c1ccc(F)cc1 | i | 6% | 1% | 24% | -8% | i
COc1ccc(NC(=O)c2cccn(Cc3ccc(Cl)cc3)c2=O)c(OC)c1 | i | . | . | . | . | ?
COc1ccc(CN2CCN(C(=O)Cc3ccccc3)CC2)cc1OC | i | -3% | 0% | . | . | i
O=c1c2ccccc2nc(/C=C/c2ccc([N+](=O)[O-])o2)n1-c1ccc(O)cc1 | ? | ? | 2.6µM* | ? | 4.6µM* | ?
Cc1cc(C(C#N)c2ccc(Cl)cc2)c(Cl)cc1NC(=O)c1cc(I)cc(I)c1O (centres undefined) | i | ? | ? | ? | ? | i
COc1ccc2[nH]cc(CCNCc3cccnc3)c2c1 | i | 1% | 0% | -3% | -21% | i
